Assay outcomes from PubChem BioAssay.
TDP1 inh: blocks human tyrosyl-DNA phosphodiesterase 1; recombinant TDP1, AlphaScreen DNA substrate cleavage; Potency, µM (titrated, usually from 130 µM), for the others: top-dose activity change, negative = inhibition, most hits filed as inhibitors; 0.28% of 350,000 active; AID 485290; note: % is set by controls: 0 for no effect and ±100 for the full control effect; nearly all actives have a fitted effect of over 40% in size
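Enzyme-compound mixtures sat 15 min at room temperature, followed by a 5 min reaction with 15 nM final substrate and 10 min with AlphaScreen beads. Recombinant human Tdp1 was used at 1 nM final.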
G9a block: inhibitors of human histone lysine methyltransferase G9a; Q96KQ7; G9a H3K9 monomethylation, AlphaScreen, 2 h; Potency, µM (series often up to 102 µM), for the others: top-dose activity, negative = inhibition, actives largely listed as inhibitors; 8.8% of 350,000 active; AID 504332; note: % is set by controls: 0 for no effect and ±100 for the full control effect; nearly all actives have a fitted effect of over 75% in size
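Methyltransferase reactions run at room temperature for 2 h (20 nM enzyme, 500 nM biotin-H3K9 peptide, 20 uM SAM) after a 15 min compound preincubation; product detected by AlphaScreen beads and anti-H3K9me1 antibody.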
BAZ2B block: blocks human BAZ2B; Q9UIF8; AlphaScreen BAZ2B-H3K14Ac peptide displacement; Potency, µM (doses to about 114 µM), inactives show at the top dose activity change, negative = inhibition, hits mostly inhibitors; 4.4% of 360,000 active; AID 504333; note: % is set by controls: 0 for no effect and ±100 for the full control effect; nearly all actives have a fitted effect of over 60% in size
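Protein-peptide AlphaScreen: BAZ2B 50 nM, b-H3K14Ac 50 nM, 1x PBS pH 7.4 + 0.01% Tween-20. Preincubation 30 min RT; cpd 30 min RT (top 110 uM); beads 20 min RT, light-protected.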
JMJD2A Tudor: blocks the human JMJD2A Tudor domain; AlphaScreen JMJD2A-Tudor / H3K4me3 peptide binding; AID 504339; Potency, µM (highest dose often 114 µM), inactives show top-dose activity change, negative = inhibition, hits mostly inhibitors; 4.4% of 390,000 active; O75164; note: % is set by controls: 0 for no effect and ±100 for the full control effect; nearly all actives have a fitted effect of over 50% in size
Target sequence (O75164 whole entry, looked up, the tested form may be a part): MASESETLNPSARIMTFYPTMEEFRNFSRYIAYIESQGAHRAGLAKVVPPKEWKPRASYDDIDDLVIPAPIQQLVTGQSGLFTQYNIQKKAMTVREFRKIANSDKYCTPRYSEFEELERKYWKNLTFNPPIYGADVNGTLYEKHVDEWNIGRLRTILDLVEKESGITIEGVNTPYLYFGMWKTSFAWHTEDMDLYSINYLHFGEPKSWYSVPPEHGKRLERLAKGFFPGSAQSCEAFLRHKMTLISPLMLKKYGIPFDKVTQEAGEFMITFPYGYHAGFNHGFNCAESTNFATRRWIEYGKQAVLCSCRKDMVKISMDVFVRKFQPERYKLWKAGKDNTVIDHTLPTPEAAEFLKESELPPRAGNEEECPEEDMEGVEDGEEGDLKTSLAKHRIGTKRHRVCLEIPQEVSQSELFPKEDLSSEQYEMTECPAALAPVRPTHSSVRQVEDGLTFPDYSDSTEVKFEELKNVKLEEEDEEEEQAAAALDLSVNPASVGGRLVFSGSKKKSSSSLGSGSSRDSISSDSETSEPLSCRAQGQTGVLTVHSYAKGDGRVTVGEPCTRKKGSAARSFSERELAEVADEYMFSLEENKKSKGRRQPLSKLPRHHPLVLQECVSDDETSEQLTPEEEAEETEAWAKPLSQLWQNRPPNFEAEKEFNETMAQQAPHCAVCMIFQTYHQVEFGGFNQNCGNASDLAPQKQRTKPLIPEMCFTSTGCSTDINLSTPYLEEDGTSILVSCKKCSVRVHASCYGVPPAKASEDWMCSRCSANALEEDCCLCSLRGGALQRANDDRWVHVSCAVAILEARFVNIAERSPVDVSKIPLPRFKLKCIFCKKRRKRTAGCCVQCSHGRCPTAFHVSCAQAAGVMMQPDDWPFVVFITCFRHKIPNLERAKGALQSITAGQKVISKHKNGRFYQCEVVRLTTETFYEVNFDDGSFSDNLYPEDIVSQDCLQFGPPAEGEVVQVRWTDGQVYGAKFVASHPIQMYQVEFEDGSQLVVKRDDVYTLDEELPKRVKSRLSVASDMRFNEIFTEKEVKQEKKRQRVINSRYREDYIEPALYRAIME
HP1b chromo inh: blocks HP1-beta chromodomain binding to methylated histone tails | Potency, µM (doses to about 114 µM), for the others: top-dose activity change, negative = inhibition, most hits filed as inhibitors | 0.56% of 390,000 active | AID 540317 | AlphaScreen HP1-beta / biotin-H3K9me3 peptide binding; note: nearly all actives have a fitted effect of over 70% in size
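HP1-beta protein (50 nM final) preincubated 30 min at room temperature with biotinylated H3(1-18)K9me3 peptide (50 nM) in PBS pH 7.4, 0.01% Tween-20, then compound added for 30 min. AlphaScreen streptavidin donor/nickel chelate acceptor beads (10 ug/mL final), 30 min dark, luminescence read.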
Sfp PPTase inh: blocks B. subtilis Sfp PPTase activity; Biochemical Sfp PPTase activity, qHTS; Potency, µM, without a hit: largest response in the series, negative = inhibition, actives largely listed as inhibitors; 3.5% of 310,000 active;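 note: the enzyme is Sfp with the accession as filed and its product quenches rhodamine fluorescence; 0% = enzyme reaction without inhibitor and -100% = no enzyme wells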
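With Hepes-Na pH 7.6 buffer containing 10 mM MgCl2, Sfp (15 nM) modified BHQ-2-YbbR (12.5 uM) using rhodamine-CoA (5 uM). Two reads 30 minutes apart at 525/598 nm yielded each well's rate.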
Starred values were filed as active, the others as inactive; ? = inconclusive; nt = not tested or not shown; [ ] = dose if it differs, or a comment. A selection: hits, their analogues and other compounds. The true share with any hit is near 12%. Calls come from the whole dose curve; as a rule, active = well fitted curve in the direction sought with a large enough effect; inconclusive = small, poorly fitted or top-dose-only effect, or another doubt; inactive = no such curve, though single readings can be large; an effect the other way counts as inactive or inconclusive. Potency is the fitted concentration of half-maximal effect.

SMILES	TDP1 inh	G9a block	BAZ2B block	JMJD2A Tudor	HP1b chromo inh	Sfp PPTase inh
Cc1ccc2sc(N(CCCN(C)C)C(=O)c3ccc(S(=O)(=O)N4CCCCCC4)cc3)nc2c1C	nt	50µM*	?	?	-21%	nt
CCC1CCc2nc3sc(C(=O)Nc4cccc(C(F)(F)F)c4)c(N)c3cc2C1 (stereo not given)	nt	-26%[59 µM]	6%	-4%	30%	nt
COc1ccc2c(CNC3CCC(C)CC3)c(C(=O)O)n(Cc3ccccc3)c2c1 (stereo not given)	3%	-29%[59 µM]	?	-16%	18%	nt
Cn1c(C(=O)NCCCN2CCN(c3ccccc3F)CC2)cc2c(=O)n(C)c3ccccc3c21	8%	50µM*	-14%	?	13%	-8%
Cc1ccc(NC(=O)Cn2cc(C(=O)c3ccco3)c3ccccc32)cc1	3%	?	29%	-7%	87%	nt
CC1CCCC(C)N1C(=O)COC(=O)/C=C/c1ccco1 (stereo not given)	-16%	nt	nt	-18%	31%	nt
CCn1c(=O)n(-c2ccc(C)c(F)c2)c(=O)c2sc3ccccc3c21	4%	-7%[59 µM]	-3%	-20%	19%	nt
C1CCN2C[C@@H]3C[C@@H](CN4CCCC[C@H]34)[C@H]2C1	6%[56.1 µM]	31%[21.5 µM]	nt	nt	nt	29%
COc1ccc(-n2c(=O)c3c4c(sc3n3c(=S)[nH]nc23)COC(C(C)C)C4)cc1 (stereo not given)	6%	8.9µM*	-5%	?	6%	0%
CCN(CC)CCN1CCn2c3c(c4cc(C)ccc42)CCCC31 (stereo not given)	8%	?	?	56µM*	6%	-2%
c1ccc(-c2csc(NC3CCCCC3)n2)cc1	-4%	50µM*	-30%	-23%	-12%	-8%
CCOc1ccc(N=CNc2ccc(OCC)cc2)cc1	nt	-7%	?	?	5%	6%
O=C1NC(=O)/C(=C/c2ccc(N3CCOCC3)o2)N1	8%	nt	-3%	-10%	15%	32µM*
Cc1ccc(S(=O)(=O)N2CCN(C(=O)C(C)Cn3nc(C)c(C)c3C)CC2)cc1C (stereo not given)	1%	50µM*	0%	-3%	21%	23%
CCN1CCN(S(=O)(=O)c2ccc(C(C)(C)C)cc2)CC1	nt	3%	-5%	-19%	20%	12%
O=C1c2ccccc2C(=O)N1CC(O)COCc1ccccc1 (stereo not given)	4%	2%[0.501 µM]	-6%	-6%	9%	-3%
Cc1csc(=Nc2ccccc2)n1C	9%	?	50µM*	-13%	29%	-8%
Cc1ccc(C)c(-n2c(CCC(=O)O)ccc2-c2ccc(Cl)cc2)c1	nt	13µM*	40µM*	?	-13%	nt
CCOc1ccc(NC(=O)CSc2oc(-c3ccc(F)cc3)nc2S(=O)(=O)c2ccc(C)cc2)cc1	-3%	0%[59 µM]	3%	14%	37%	nt
S=c1[nH]nc(-c2ccccn2)n1/N=C/c1ccccc1	8%	?	11µM*	2.8µM*	-3%	40µM*
C=CCSc1nc2ccccc2n1C(=O)/C=C/c1cc(OC)c(OC)c(OC)c1	3%	-9%	-2%	-17%	20%	-15%
O=C(CSc1n[nH]c(-c2cccnc2)n1)OC1CCCCC1	-3%	-2%	-21%	22µM*	-9%	7%
CCCn1c(C)nc2c(NCc3ccccc3)nc(C)nc21	6%	nt	nt	nt	nt	8%
CCOC(=O)c1c(-c2ccccc2)csc1NC(=O)CCN1CCOCC1	6%	?	50µM*	2µM*	?	50µM*
COc1ccc(Cl)cc1C(=O)Nc1nnc2n1CCS2	4%	?	-20%	-28%	7%[57 µM]	nt
SMILES	TDP1 inh	G9a block	BAZ2B block	JMJD2A Tudor	HP1b chromo inh	Sfp PPTase inh
COc1ccc(N2CCN(C3CCCN(Cc4ccc(F)cc4)C3)CC2)cc1 (stereo not given)	5%	?	?	-32%	-16%	4%
Cc1cc(Cl)ccc1NNC(=O)CCc1ccccc1	0%	28µM*	-17%	-13%	17%	6%
Cc1cc(C)c(NC(=O)c2c(C)nn(-c3ccc(F)cc3)c2-n2cccc2)c(C)c1	3%	?	-5%	-20%	10%	nt
CNc1cccccc1=S	3.5µM*	3.5µM*	10µM*	11µM*	-19%	2%
COc1ccc(N2CCN(Cc3nnc(-c4cccc(Br)c4)o3)CC2)cc1	2%	11µM*	45µM*	79µM*	?	nt
CC1(C)CC(=O)c2cc(C(=O)NC3CCSC3=O)c(=O)n(-c3ccccc3)c2C1 (stereo not given)	1%	?	11%	-8%	30%	1%
Oc1ccc(/C=N/N=C(c2ccccc2)c2ccccc2)c(O)c1O	2%	1.4µM*	25µM*	56µM*	45µM*	2.8µM*
COc1ccc(CNC(=O)N[C@@H](Cc2c[nH]c3ccccc23)C(=O)O)cc1	nt	4%	1%	-3%	37%	12%
CN(CCN1CCc2ccccc2C1)Cc1nc(Cc2ccccc2F)no1	-3%	2%	-15%	-15%	13%	21%
COc1ccccc1-c1nnc(SCC(=O)Nc2cccnc2Cl)n1C	0%	nt	nt	-21%	20%	nt
CCC(CO)Oc1cc(NC(=O)c2cccc(Cl)c2)c2ncn(C(C)C)c2c1 (stereo not given)	-9%	10%[0.501 µM]	79µM*	?	26%	nt
O=c1[nH]cnc2sc3c(c12)CN(Cc1ccccc1)CC3	nt	25µM*	0%	-12%	2%	5%
Cc1ccsc1/C=N/N1CCN(C2c3ccccc3-c3ccccc32)CC1	7%	33%[0.501 µM]	?	?	-31%	7%
Cc1cccc(C)c1NC(=O)CCCN1C(=O)CCn2nc(-c3cn(C)c4ccccc34)cc21	3%	4%[59 µM]	-1%	0%	23%[57 µM]	nt
CCN(Cc1ccncc1)S(=O)(=O)c1ccc(C(C)=O)cc1	7%	?	13%	-23%	0%	79µM*
CNC(=O)c1c(C)[nH]c(=S)c(C#N)c1-c1ccco1	8%	nt	?	18µM*	?	8.9µM*
C=C1C(=O)O[C@H]2C[C@H]1[C@@H](OC(C)=O)C/C(C)=C/CC/C(C)=C\CC[C@]2(C)O	nt	nt	nt	-8%	52%	nt
